# In the library only some 2.4% were active in any assay of this set; here they are far more common.
# ANO1 block: mouse TMEM16A channel inhibition, primary screen; Q8BHY3; HEK293 TMEM16A/YFP iodide influx fluorescence, ionomycin; normalized B-score (activity score, 25-100; higher = stronger inhibition) at 10 µM; 310,000 tested, 1.2% active;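 active = ratio plate-corrected score three or more library SD toward inhibition, starting fluorescence score within five deviations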;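 also: score derived from kinetic fluorescence span divided by baseline fluorescence per well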
# Target sequence (Q8BHY3 whole entry, looked up): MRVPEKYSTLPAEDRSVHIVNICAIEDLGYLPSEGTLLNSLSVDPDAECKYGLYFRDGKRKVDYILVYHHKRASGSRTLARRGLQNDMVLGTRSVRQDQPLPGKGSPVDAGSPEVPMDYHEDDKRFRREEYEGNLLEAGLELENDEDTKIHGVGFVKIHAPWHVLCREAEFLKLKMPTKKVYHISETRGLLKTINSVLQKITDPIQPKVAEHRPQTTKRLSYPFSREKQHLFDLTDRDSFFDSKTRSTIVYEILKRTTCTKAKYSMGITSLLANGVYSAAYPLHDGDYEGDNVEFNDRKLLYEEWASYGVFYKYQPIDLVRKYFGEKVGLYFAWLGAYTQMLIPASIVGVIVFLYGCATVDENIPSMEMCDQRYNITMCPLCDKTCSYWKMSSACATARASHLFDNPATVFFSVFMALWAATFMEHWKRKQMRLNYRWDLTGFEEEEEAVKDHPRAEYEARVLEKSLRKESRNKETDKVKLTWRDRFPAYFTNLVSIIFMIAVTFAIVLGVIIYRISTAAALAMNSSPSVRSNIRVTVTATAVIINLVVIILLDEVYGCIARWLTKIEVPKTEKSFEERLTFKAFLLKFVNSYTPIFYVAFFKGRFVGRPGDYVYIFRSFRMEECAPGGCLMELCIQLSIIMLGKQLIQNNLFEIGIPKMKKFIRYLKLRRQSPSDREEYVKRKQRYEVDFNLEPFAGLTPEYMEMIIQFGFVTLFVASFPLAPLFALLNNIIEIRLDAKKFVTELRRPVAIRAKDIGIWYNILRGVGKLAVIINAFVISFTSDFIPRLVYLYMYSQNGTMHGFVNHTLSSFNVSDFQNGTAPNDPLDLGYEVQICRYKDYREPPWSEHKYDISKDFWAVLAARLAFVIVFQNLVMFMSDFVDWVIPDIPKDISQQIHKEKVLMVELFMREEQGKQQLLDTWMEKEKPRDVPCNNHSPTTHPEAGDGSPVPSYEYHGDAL
# CHT PAM: human CHT allosteric activation. CHT-expressing cells, membrane potential dye, choline EC20; active compounds read high; LV-AA mutant CHT in HEK293 cells. B-score at 10 µM. AID 488977. 310,000 tested, 0.49% active. Q9GZV3;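 active = initial fluorescence not abnormally high and integrated response B-score, plate-corrected, over 3 SD above library mean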
# CHT inh: inhibits the human high affinity choline transporter. CHT-expressing cells, membrane potential dye, choline response; active compounds read low. B-score at 10 µM. 310,000 tested, 0.86% active. AID 488975;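 active = B-score over 3 SD under the library average, and starting fluorescence ratio not unusually high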;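 also: choline stimulus applied at its EC90 after an EC20 pre-addition; B-score computed on integrated fluorescence ratio after choline addition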
# ANO1 activ: activators or potentiators of mouse TMEM16A chloride channel; HEK293 TMEM16A/YFP-H148Q/I152L, iodide quench fluorescence; active compounds read low; 340,000 tested, 0.3% active; B-score at 10 µM; Q8BHY3;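 active = fluorescence-ratio B-score plate-corrected deviation score at least 3 library SD below zero, with starting fluorescence score within 5 deviations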;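 also: channel opened by trigger with iodide after compound preincubation; score built on the fluorescence ratio of max minus min over baseline; more negative score means more quench and so TMEM16A activation or potentiation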
# CHT act confirm: confirmation of human choline transporter (CHT) activators; AID 504833; CHT-expressing cells, membrane potential dye fluorescence (FDSS); % of choline EC20–EC90 response window; HEK293 expressing CHT LV-AA mutant; choline added at its EC20; activation, % at 10 µM; shares compounds with CHT PAM; 2,500 tested, 91% active;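 active = primary screen active, with duplicate mean activation above negative control mean plus 3 SD, cut at about 11% in these data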
# HEK293 MP dye: CHT activator counter-screen hit in parental HEK293 cells. shares compounds with CHT PAM. membrane potential dye fluorescence (FDSS); measured after EC20 choline addition. ratio readout change at 10 µM, hits read low. 2,500 tested, 62% active;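 active = duplicate-averaged ratio beyond 3 SD from buffer wells, up or down, though filed actives are nearly all decreases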
# An asterisk follows results filed as active; i = inactive; nt = not tested or not shown.
SMILES,ANO1 block,CHT PAM,CHT inh,ANO1 activ,CHT act confirm,HEK293 MP dye
Cc1cc(NC(=O)c2c(Br)c(C)nn2C)no1,i,i,i,i,nt,nt
CCOC(=O)c1cn(CC)c2cc(Cl)c([N+](=O)[O-])cc2c1=O,i,7.49*,i,i,46.2*,-48.6*
COC(=O)CN1C(c2cccc(Cl)c2)=Nc2ccc(Cl)cc2C1c1ccccc1 (stereo unspecified),i,i,i,i,29.6*,i
COc1ccc(C2=Nn3c([n+](C)c4ccccc43)SC2)cc1,i,10.9*,i,i,56.8*,-47.8*
CCCCn1cnc2cc(NCc3ccncc3)ccc21,i,i,i,i,43.5*,-43.1*
Cc1cccc(NC(=O)C2=C(O)c3ccccc3N(C)S2(=O)=O)c1,i,i,i,i,-1.6,-28*
O=C1CC2(CCN(C(=O)C(=O)c3c[nH]c4ccccc34)CC2)Oc2ccccc21,i,i,i,i,nt,nt
c1coc(CNc2nc(N3CCCCC3)nc3ccccc23)c1,i,i,i,nt,13.5*,i
Cc1ccc(C(=O)c2cc([N+](=O)[O-])ccc2N2CCCCC2)cc1,i,i,i,i,31.0*,i
CCc1cccc(C)c1NC(=O)CN(C)Cc1ccc(Br)cc1,i,i,i,i,23.9*,i
COc1cccc2c(=O)c3c(cnn3C)n(C)c12,i,10.1*,i,i,50.8*,-54.8*
COCCNc1nnc(SCC(=O)Nc2nnc(-c3ccccc3)o2)s1,i,6.6*,i,i,4.5,i
COCCOC(=O)c1[nH]c2c(c1C)C(=O)CC(c1ccccc1)C2 (stereo unspecified),i,i,i,i,9.0,i
O=C(Nc1cccc(OC(=O)c2ccc(Br)o2)c1)c1ccccc1,i,i,i,i,nt,nt
Cc1cccc(N=Cc2c(O)cc(C)oc2=O)c1,i,i,i,i,nt,nt
CCCCCN1C2=NCCN2c2ccccc21,i,i,i,i,34.1*,-31*
N#Cc1nc(COc2ccc(F)cc2)oc1N1CCN(Cc2ccccc2)CC1,i,7.74*,i,i,31.4*,i
Cc1nc2c(-c3ccccc3)c(C)nn2c(C)c1CC(=O)O,i,i,i,i,nt,nt
COc1cccc(COCC(O)Cn2cnc3cc(C)c(C)cc32)c1 (stereo unspecified),i,i,i,i,nt,nt
CCCCCC(=O)Cc1cc(O)cc2c1C(=O)Oc1cc(O)c(C(=O)O)c(CCCCC)c1O2,25*,i,i,nt,30.1*,-49.6*
O=C(NCCc1ccccc1)C1CCCN(C(=O)Nc2ccc(F)cc2)C1 (stereo unspecified),i,i,i,i,nt,nt
O=C1NC(=O)/C(=C\c2cn(CC(=O)N3CCOCC3)c3ccccc23)S1,i,i,i,i,nt,nt
Cc1nnc(N2CCOCC2)c2nn(-c3cccc(Cl)c3)c(C)c12,i,i,i,i,nt,nt
COCCNC(=O)/C(C#N)=C/c1c(N2CCN(C)CC2)nc2c(C)cccn2c1=O,i,9.71*,i,i,66.5*,-56.3*
CCN(CC)c1ccc(/C=C2\SC(N)=NC2=O)cc1,i,i,i,i,nt,nt
SMILES,ANO1 block,CHT PAM,CHT inh,ANO1 activ,CHT act confirm,HEK293 MP dye
CCOC(=O)Cn1c2c(c(=N)c3c1CCC3)CCC2,i,i,i,i,23.4*,-47.5*
Cc1sc2ncn(CC(=O)N3CCN(c4ccccn4)CC3)c(=O)c2c1S(=O)(=O)N1CCCCC1,i,i,i,i,nt,nt
CC(C)(C)OC(=O)COc1cc(OCC(=O)OC(C)(C)C)c2c(=O)cc(-c3ccccc3)oc2c1,100*,8.3*,i,i,50.3*,i
Cc1cc(NCCCN2CCOCC2)n2c(nc3ccccc32)c1C#N,i,6.35*,i,i,55.4*,-91*
C=C(CN(C)C)C(=O)c1ccc2c(c1)OCO2,nt,nt,nt,i,nt,nt
Cc1ccc(N(C(=O)c2ccccn2)C(C(=O)NC2CCCCC2)c2ccncc2)cc1 (stereo unspecified),i,i,i,i,nt,nt
Cc1n(Cc2ccccc2)c2cc([N+](=O)[O-])ccc2[n+]1Cc1ccccc1,i,8.34*,i,i,72.0*,-58.2*
O=C(CCCN1CCC(O)(c2ccc(Br)cc2)CC1)c1ccc(F)cc1,i,i,i,i,60.1*,i
COc1ccc(CCN2C(=O)N(c3ccc(OC)cc3)C(=O)C2CC(=O)Nc2ccccc2)cc1 (stereo unspecified),i,i,i,i,nt,nt
O=C(COC(=O)Cc1ccc(Cl)cc1)Nc1ccccc1-c1ccccc1,i,i,i,i,nt,nt
CC(C)Cc1ccc(C(C)CC2=CCC(CN(C)C)C2=O)cc1 (stereo unspecified),nt,nt,nt,i,nt,nt
COc1ccc(-c2nnc3ccc(SCC(=O)N4CCCCC4)nn23)cc1OC,i,i,i,i,19.7*,i
Cc1cccc(N=Cc2[nH]c3ccc(Br)c(Cl)c3c2O)c1,i,i,i,i,11.9*,i
C/C(=N\Nc1ccc([N+](=O)[O-])cc1)c1ccc(C#N)cc1,i,i,i,i,nt,nt
COc1ccc(N2CCCn3c2nc2c3c(=O)n(Cc3ccccc3F)c(=O)n2C)c(OC)c1,i,i,i,i,nt,nt
COc1ccc(C2=Nn3c(nnc3-c3ccccn3)SC2)cc1OC,i,i,i,i,nt,nt
CCCC(c1nnnn1C(C)(C)CC)N1CCN(C2CCCC2)CC1 (stereo unspecified),i,8.41*,i,i,51.2*,i
O=C(CCCN1CCOCC1)c1ccc2c(c1)OCCO2,i,i,i,i,nt,nt
COc1ccc(N2CCN(c3oc(COc4ccccc4)nc3C#N)CC2)cc1,i,i,i,i,35.0*,i
CSc1nc(N)nc(C2CC2)n1,i,i,i,i,nt,nt
CCN(CC)CCNc1cc(C)c(C#N)c2nc3ccccc3n12,i,i,i,i,42.0*,-81.3*
Cc1nn(-c2ccccc2)c2c1C(c1ccncc1)C(C#N)=C(N)O2 (stereo unspecified),i,i,i,i,nt,nt
O=C(COc1ccc([N+](=O)[O-])cc1)N(Cc1ccccc1)Cc1ccccc1,i,i,i,i,24.1*,i
COc1cc(=O)[nH]c(SC(C)C(=O)Nc2cc(C)on2)n1 (stereo unspecified),i,i,i,i,nt,nt
COc1ccc(Cn2c(-c3ccc(Br)cc3)c[n+]3ccccc23)cc1,i,9.61*,i,i,70.5*,-60*

# Screens as filed in PubChem BioAssay.
